Several values for one entry are separate records, joined by “and”; a condition that tells them apart may be missing. Identical values can stand only once. Where a structure was tested more than once in an assay, its records may differ in their call. Activity calls are given as the source filed them. Rule for the calls: active = hit-call score of the fitted dose curve at least 0.9, where 1 is the maximum; inactive = score below 0.9.

Read-out in test [1]: TIMP metallopeptidase inhibitor 2 (TIMP2), TIMP2 (gene 7077)
The test is described as follows: BSK_KF3CT_TIMP2: BioMAP Diversity Plus: KF3CT Assay for TIMP metallopeptidase inhibitor 2 (TIMP2) Biomarker Activity (AID 2283071). The following applies: primary human keratinocytes with fibroblasts; actives raise or lower the signal. In short, it runs like this: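 TIMP-2 measured by ELISA at 24 h in human keratinocyte/fibroblast primary co-cultures exposed to chemicals. Both increases and decreases were fitted against DMSO. Parallel cultures were stained with SRB for total protein as an overt-cytotoxicity check.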

Read-out in test [2]: Transforming growth factor beta 1 (TGFb1), TGFB1 (gene 7040)
The test is described as follows: BSK_KF3CT_TGFb1: BioMAP Diversity Plus: KF3CT Assay for Transforming growth factor beta 1 (TGFb1) Biomarker Activity (AID 2283072). The following applies: primary human keratinocytes with fibroblasts; actives raise or lower the signal. The gist of the method:
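ELISA quantifies TGF-b1 at 24 h post-dose in a primary human skin co-culture of keratinocytes and fibroblasts, with gain or loss judged against DMSO. Parallel SRB total-protein staining flags overt cytotoxicity.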

Read-out in test [3]: C-C motif chemokine 2 (Homo sapiens) (UniProt P13500)
The test is described as follows: BSK_KF3CT_MCP1: BioMAP Diversity Plus: KF3CT Assay for Monocyte Chemoattractant Protein 1 (MCP1/CCL2) Biomarker Activity (AID 2283073). The following applies: primary human keratinocytes with fibroblasts; actives raise or lower the signal. In short, it runs like this:
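Human keratinocyte plus foreskin fibroblast primary co-culture exposed to chemical for 24 h. MCP-1 levels measured by ELISA. Bidirectional curve fitting relative to DMSO negative control as baseline.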

Read-out in test [4]: Matrix Metallopeptidase 9 (MMP9), MMP9 (gene 4318)
The test is described as follows: BSK_KF3CT_MMP9: BioMAP Diversity Plus: KF3CT Assay for Matrix Metallopeptidase 9 (MMP9) Biomarker Activity (AID 2283074).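 For AC50: MMP9 protein level quantified by ELISA in the co-culture.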 The following applies: primary human keratinocytes with fibroblasts; actives raise or lower the signal. The gist of the method: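 ELISA read-out of MMP-9 at 24 h post-dosing in a co-culture of human skin keratinocytes and foreskin fibroblasts. Gain or loss of signal was fitted in both directions against DMSO.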

Read-out in test [5]: urokinase plasminogen activator (uPA), PLAU (gene 5328)
The experiment in a line: BSK_KF3CT_uPA: BioMAP Diversity Plus: KF3CT Assay for urokinase plasminogen activator (uPA) Biomarker Activity (AID 2283075). The following applies: primary human keratinocytes with fibroblasts; actives raise or lower the signal. The gist of the method:
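Skin co-culture (keratinocytes + foreskin fibroblasts), human primary; 24 h post-dose; uPA by ELISA; gain/loss fit vs DMSO baseline.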

Read-out in another test: CD40, CD40 (gene 958)
The experiment in a line: BSK_LPS_CD40: BioMAP Diversity Plus: LPS Assay for CD40 Biomarker Activity (AID 2283076). The following applies: primary human HUVEC with PBMC; actives raise or lower the signal. The gist of the method: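 Primary human umbilical vein endothelial cells co-cultured with peripheral blood mononuclear cells, LPS-stimulated, were dosed with chemical and read 24 h later. CD40 levels were measured by ELISA and fitted bidirectionally against DMSO as negative control and baseline.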

Read-out in test [6]: E-selectin (Homo sapiens) (UniProt P16581)
The test is described as follows: BSK_LPS_Eselectin: BioMAP Diversity Plus: LPS Assay for Eselectin Biomarker Activity (AID 2283077). The following applies: primary human HUVEC with PBMC; actives raise or lower the signal. The gist of the method:
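Human umbilical vein endothelial cells co-cultured with peripheral blood mononuclear cells under LPS stimulation; E-selectin measured by ELISA 24 h after chemical dosing. Activity fitted bidirectionally against DMSO as negative control and baseline.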

Read-out in test [7]: Interleukin-8 (IL8), CXCL8 (gene 3576)
The experiment in a line: BSK_LPS_IL8: BioMAP Diversity Plus: LPS Assay for Interleukin-8 (IL8) Biomarker Activity (AID 2283078). The following applies: primary human HUVEC with PBMC; actives raise or lower the signal. In short, it runs like this: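 Human umbilical vein endothelial cells co-cultured with PBMC were stimulated with LPS; IL-8 levels were measured by ELISA 24 h after chemical dosing. Activity was fitted bidirectionally against DMSO as negative control and baseline.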

Test [8] in a line: BSK_LPS_SRB: Viability Assessment in the BioMAP Diversity Plus: LPS Assay (AID 2283079).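 Note: total protein by sulforhodamine B absorbance as a cytotoxicity measure; measured one day after compound addition.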 The settings on record: primary human HUVEC with PBMC. The gist of the method: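 Human umbilical vein endothelial cells co-cultured with PBMC (LPS system) were dosed for 24 h. Total protein was stained with 0.1% sulforhodamine B after 10% TCA fixation, read at 560 nm, and fitted bidirectionally against DMSO baseline.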

Read-out in test [9]: Interleukin-1 alpha (IL1a), IL1A (gene 3552)
The test is described as follows: BSK_KF3CT_IL1a: BioMAP Diversity Plus: KF3CT Assay for Interleukin-1 alpha (IL1a) Biomarker Activity (AID 2283070). The following applies: primary human keratinocytes with fibroblasts; actives raise or lower the signal. The gist of the method: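 Primary skin co-culture (keratinocytes, foreskin fibroblasts), 24 h exposure; ELISA for IL-1a; bidirectional curve fit vs DMSO.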

Chain of E-selectin (Homo sapiens) (P16581 whole entry, looked up): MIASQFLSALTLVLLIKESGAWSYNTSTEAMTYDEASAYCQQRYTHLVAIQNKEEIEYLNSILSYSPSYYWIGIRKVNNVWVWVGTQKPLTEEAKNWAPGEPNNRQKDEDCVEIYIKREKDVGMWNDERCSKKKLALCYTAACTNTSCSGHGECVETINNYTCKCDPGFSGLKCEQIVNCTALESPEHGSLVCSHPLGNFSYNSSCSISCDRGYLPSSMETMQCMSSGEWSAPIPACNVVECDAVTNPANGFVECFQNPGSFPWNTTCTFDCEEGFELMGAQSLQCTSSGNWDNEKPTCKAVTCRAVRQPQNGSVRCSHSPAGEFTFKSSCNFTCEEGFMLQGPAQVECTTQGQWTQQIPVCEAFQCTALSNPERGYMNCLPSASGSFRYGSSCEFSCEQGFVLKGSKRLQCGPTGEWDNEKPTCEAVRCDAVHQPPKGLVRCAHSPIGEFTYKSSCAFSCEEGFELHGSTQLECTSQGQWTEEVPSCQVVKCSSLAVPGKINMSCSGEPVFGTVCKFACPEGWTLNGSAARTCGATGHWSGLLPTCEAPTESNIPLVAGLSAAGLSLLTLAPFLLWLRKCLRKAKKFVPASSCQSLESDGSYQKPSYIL

As usually defined, the AC50 is the concentration at which the activity in the assay is half-maximal. With `Clc1cc(Cl)c(Cl)c(Cl)c1Cl`, the AC50 in [1] was 20 µM (active). The outcome was “inactive” in test [2]; “inactive” in test [3]; “inactive” in test [4]; “inactive” in [5]; “inactive” with CD40, CD40 (gene 958); “inactive” in test [6]. For the same compound, the result in [7] and in test [8] was inactive.

Consider `CCOC(=O)C1=NOC(c2ccccc2)(c2ccccc2)C1`, for which the outcome in [9] was “inactive”; in test [1], “inactive”; in test [3], “inactive”; in [4], “inactive”; in test [5], “inactive”; in the test with CD40, CD40 (gene 958), “inactive”. Also, the result in [6], in test [7] and in test [8] was inactive. For the same compound, in [2], the AC50 is 113 nM (active).

Turning to `c1ccc2c(c1)[nH]c1ccccc12`, the outcome was “inactive” in test [1]; “inactive” in [2]; “inactive” in test [3]; “inactive” in test [4]; “inactive” in test [5]; “inactive” in the test with CD40, CD40 (gene 958). The result in [6], in [7] and in test [8] was inactive. Also, in [7], the AC50 is 0.017 µM (active).

As for `CC(c1cc(C(C)(C)C)cc(C(C)(C)C)c1O)c1cc(C(C)(C)C)cc(C(C)(C)C)c1O`, the result in test [9], in test [1], in test [2], in test [3], in test [4] and in test [5] was inactive. Moreover, the outcome with CD40, CD40 (gene 958) was “inactive”; in test [6], “inactive”; in test [8] it was “inactive”.

As for `Oc1ccc(/C=C/c2cc(O)cc(O)c2)cc1`, the AC50 is 3.97 µM (active) in [9]; 8.83 µM (active) in test [1]; 20 µM (active) in test [3]; 16 µM (active) in test [4]; 20 µM (active) in [8]. In addition, the outcome in [2] was “inactive”; in test [5] it was “inactive”; with CD40, CD40 (gene 958) it was “inactive”; in test [6] it was “inactive”; in test [7], “inactive”.

Regarding `CC(C)C(=O)OCCc1ccccc1`, the outcome in [9] was “inactive”; in [1] it was “inactive”; in test [3], “inactive”; in [4] it was “inactive”; in test [5] it was “inactive”; with CD40, CD40 (gene 958) it was “inactive”. For the same compound, the outcome in [6] and in test [8] was inactive.

In the case of `c1ccc2sc(SSN3CCOCC3)nc2c1`, the AC50 is 12.2 µM (active) in test [9], 12.2 µM (active) in test [3], 12.6 µM (active) in [4] and 12.9 µM (active) in [5]. Moreover, the outcome was “inactive” in [1]; “inactive” in test [2]; “inactive” with CD40, CD40 (gene 958); “inactive” in test [6]; “inactive” in [8].

For the compound `Nc1cccc(N)n1`, the outcome in test [1] is “inactive”; in test [2] it was “inactive”; in [3] it was “inactive”; in [4], “inactive”; in [5] it was “inactive”; with CD40, CD40 (gene 958), “inactive”. Further, the outcome in test [6], in [7] and in test [8] was inactive.

Take `CCOC(=O)/C=C\C(=O)OCC`: the outcome in test [9] is “inactive”; in test [1] it was “inactive”; in test [2] it was “inactive”; in test [4] it was “inactive”; in [5], “inactive”; with CD40, CD40 (gene 958), “inactive”. For the same compound, the outcome in test [6], in [7] and in test [8] was inactive. Moreover, in [3], the AC50 was 3.97 µM (active).

As for `COc1ccc(C(=O)/C(Br)=C\C(=O)O)cc1`, the AC50 is 20 µM (active) and 24.8 µM (active) in [9]; 20 µM (active) in test [1]; 20 µM (active) and 6.52 µM (active) in [2]; 33 µM (active) and 35 µM (active) in test [3]; 25.6 µM (active) and 23.3 µM (active) in test [4]; 31.7 µM (active) in test [5]. In addition, the AC50 with CD40, CD40 (gene 958) was 10.2 µM (active) and 16 µM (active); in test [6] it was 25.3 µM (active) and 30.3 µM (active); in test [7], 20 µM (active); in test [8], 27.9 µM (active) and 31 µM (active). In addition, the outcome in test [5] was inactive.

Consider `CC(CCC(=O)O)(c1ccc(O)cc1)c1ccc(O)cc1`, for which the outcome in [9] is “inactive”; in [1], “inactive”; in test [3] it was “inactive”; in test [4], “inactive”; in [5], “inactive”; in the test with CD40, CD40 (gene 958) it was “inactive”. Moreover, the result in test [6] and in [8] was inactive.

With `C=CC(=O)NCOCCCC`, the result in test [9], in test [1], in test [2], in test [3], in test [4] and in [5] was inactive. For the same compound, the outcome was “inactive” with CD40, CD40 (gene 958); “inactive” in test [6]; “inactive” in test [7]; “inactive” in test [8].

Turning to `CC1=CC=C(C(C)C)CC1`, the outcome in test [1] is “inactive”; in test [2] it was “inactive”; in test [3] it was “inactive”; in [4], “inactive”; in [5], “inactive”; with CD40, CD40 (gene 958), “inactive”. The result in test [6], in [7] and in test [8] was inactive.

Source of the values: PubChem BioAssay (EPA / NIEHS).
